{"source": "PubChem BioAssay (NCI)", "note": "The panel holds about 83,000 compounds, 20% with a hit somewhere; the sample as a whole holds those more often.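 How to read the values: 0–100, growth inhibition (40 = 60% inhibited); 0, no net growth; -100 to 0, cell death (-40 = 40% of starting cells died; -100 = all dead).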 The source made the active and inactive calls.", "data": [{"system": "TK-10 renal", "assay": "NCI-60 one-dose screen, 48 h (100 = growth as untreated, 0 = no growth, -100 = all killed)", "conditions": "10 µM unless noted", "protocol": "Growth inhibition of the TK-10 human tumor cell line is measured as a screen for anti-cancer activity. Cells are grown in 96 well plates and exposed to the test compound for 48 hours. Compounds are tested at a single concentration, which is 10^-5 M for most compounds. The reported endpoint is percent growth (GI% or GIPRCNT), where numbers from 0 - 100% represent growth inhibition, and numbers from -100% - 0 represent cell death. For example, a value of 40 represents 60% growth inhibition. A value of 0 means no net growth occurred over the course of the experiment. A value of -40 indicates 40% of cells at the beginning of the experiment died by the end of the experiment. A value of -100 means all cells are dead at the end of the experiment.\nNCI-60 Human Tumor Cell Lines Screen was performed using the standard one-dose NCI protocol, which is described in more detail at https://dtp.cancer.gov/discovery_development/nci-60/default.htm.\nCompounds with GIPRCNT values below 10 were considered active. Activity score was based on GIPRCNT using the following formula: […]\nScore is 0 for GIPRCNT values of 100 or above, 50 for GIPRCNT values of 0, and 100 for GIPRCNT values of -100.", "values": [{"smiles": "Nc1ccc(CCCCc2ccccc2)c(Cl)c1", "growth": "88.7% (inactive)"}, {"smiles": "COc1ccc(C2CC(c3ccc4ccccc4c3)=NN2c2nc(O)c(C3=c4cc(Cl)ccc4=NC3=O)s2)cc1", "note": "(stereo not given)", "growth": "-66.6% (active)"}, {"smiles": "COc1cc(-c2cc(-c3ccc(Nc4nc(Nc5ccccc5)nc(Nc5ccc(Cl)cc5)n4)cc3)nc(N)n2)cc(OC)c1OC", "growth": "91.3% (inactive)"}, {"smiles": "COc1ccc(-c2cc(-c3cc(OC)ccc3OC)[nH]c(=O)c2C#N)cc1", "growth": "84.9% (inactive)"}, {"smiles": "C[C@@H]1CC[C@@H]2[C@@H]1[C@H](OC(=O)/C=C/c1ccccc1)[C@]1(C3CCCCC3)C[C@@H](NC(=O)CO)[C@@]2(C)O1", "growth": "92.3% (inactive)"}, {"smiles": "CC(C)(C)Nc1c(-c2c3ccccc3cc3ccccc23)nc2ccccn12", "growth": "76% (inactive)"}, {"smiles": "Cc1[nH]c(-c2nc3ccccc3[nH]2)c(C)c1C(=O)N1CCOCC1", "growth": "106% (inactive)"}, {"smiles": "CCN(CC)CCNc1ccc(C)c2sc3cc(C)ccc3c(=O)c12", "growth": "57.9% (inactive)"}, {"smiles": "CCOC(=O)Cc1csc2nc(-c3ccccc3)nn12", "growth": "126% (inactive)"}, {"smiles": "C=C(CNCCc1ccc(O)cc1)[C@@H]1CC[C@]2(COC3CCCCO3)CC[C@]3(C)[C@H](CC[C@@H]4[C@@]5(C)CCC(NCCO)C(C)(C)[C@@H]5CC[C@]43C)[C@@H]12", "note": "(stereo not given in full)", "growth": "-89.7% (active)"}, {"smiles": "CC(C)(C)CC(C)(C)Nc1c(-c2ccc(-c3ccccc3)cc2)nc2cnccn12", "growth": "86.6% (inactive)"}, {"smiles": "CCN(CC)CCCNC(=O)c1ccc(N)cc1O", "growth": "106% (inactive)"}, {"smiles": "CCOC(=O)c1ccc(-c2ccc3cc(OC)ccc3c2)nc1C", "growth": "84.3% (inactive)"}, {"smiles": "Cc1cc(C(c2ccccc2)c2ccccc2)ccc1NS(=O)(=O)c1ccccc1", "growth": "123% (inactive)"}, {"smiles": "CN1CCN(CCCOc2ccc3nc(Nc4cc(Cl)cc(Cl)c4)ccc3c2)CC1", "growth": "-79.7% (active)"}, {"smiles": "CC[C@@H](C[C@H](CCO)c1ccccc1)c1cc2ccccc2o1", "growth": "98.8% (inactive)"}, {"smiles": "O=C(O)c1ccccc1C(=O)Nc1ccc(Cl)cc1", "growth": "93.3% (inactive)"}, {"smiles": "COc1ccc(C2CC(c3ccccc3)=NN2c2nc(C)c(C(C)=O)s2)cc1", "note": "(stereo not given)", "growth": "110% (inactive)"}, {"smiles": "CC(C)N(CCOC(=O)Nc1ccccc1Cl)C(C)C", "growth": "108% (inactive)"}, {"smiles": "COc1cc2c(O)n(CCCn3ccnc3)c3c4cnc5cccc(c(=O)c3c2cc1OC)c54", "growth": "92.7% (inactive)"}, {"smiles": "COc1ccc(OC)c(/C=C2\\COc3ccc(O)c(O)c3C2=O)c1", "growth": "41.5% (inactive)"}, {"smiles": "C#CC[C@H](N)C(=O)O", "growth": "87.7% [20 µM] (inactive)"}, {"smiles": "COc1cc2ccccc2cc1C(=O)NC(=S)Nc1ccc(-c2nc3ccccc3[nH]2)cc1", "growth": "83.4% (inactive)"}, {"smiles": "Nc1nc(I)c2ncn(C3OC(CO)C(O)C3O)c2n1", "note": "(stereo not given)", "growth": "134% (inactive)"}, {"smiles": "CCOC(=O)C(=CNc1ccccc1[N+](=O)[O-])C(=O)OCC", "growth": "106% (inactive)"}, {"smiles": "Cc1ccc(-n2nnc(C3=NCCc4c3[nH]c3ccc(Cl)cc43)c2C)cc1", "growth": "78.9% (inactive)"}, {"smiles": "CNC(=O)NCC1OC(n2cnc3c(NC(=O)Nc4ccccc4)ncnc32)C2OC(C)(C)OC12", "note": "(stereo not given)", "growth": "134% (inactive)"}, {"smiles": "O=C(Nc1ccccc1)c1sc(-c2cccc(C(F)(F)F)c2)cc1O", "growth": "96.5% (inactive)"}, {"smiles": "O=C1c2ccccc2C2(c3ccc(O)cc3)c3ccccc3Oc3cccc1c32", "note": "(stereo not given)", "growth": "84.3% (inactive)"}, {"smiles": "CN(CCC(=O)/C(=C\\c1ccccc1)c1ccc(Cl)cc1)Cc1ccccc1", "growth": "51.8% (inactive)"}, {"smiles": "CCOc1ccc2nc(-c3cccc(OCC(=O)NC(C)C)c3)nc(Nc3ccc(-c4cn[nH]c4)cc3)c2c1", "growth": "47.4% (inactive)"}, {"smiles": "COc1ccc(Cn2cnc3cc(C(=O)Nc4cccc5ccccc45)ccc32)c(OC)c1", "growth": "76.8% [30 µM] (inactive)"}, {"smiles": "Cc1ccc(NC(=O)C(Cl)Cl)cc1", "growth": "94.3% (inactive)"}, {"smiles": "C=CC(=O)N[C@@H](Cc1ccc(-c2cc(Cl)cc(Cl)c2)cc1)[C@@H](O)[C@H](O)C(=O)O", "growth": "99.3% (inactive)"}, {"smiles": "COC(=O)[C@]12CC[C@@H](C)[C@H](C)[C@@H]1C1=CC[C@@H]3[C@@]4(C)C(C=O)=C[C@@](C)(CO)C4=CC[C@@]3(C)[C@]1(C)CC2", "growth": "54.4% (inactive)"}, {"smiles": "CN(C)c1ccc2cc(-c3ccccc3F)c(N)nc2c1", "growth": "34.6% (inactive)"}, {"smiles": "CC(C)c1ccc(C(=O)OC(=O)c2ccc(C(C)C)cc2)cc1", "growth": "98.2% (inactive)"}, {"smiles": "CN1CCN(C2=C(Cl)C(=O)c3ccccc3C2=O)CC1", "growth": "93.5% (inactive)"}, {"smiles": "COc1cc2c(cc1OC)-c1ccc3cc4c(cc3c1N(CCCn1ccnc1)C2)OCO4", "growth": "91.3% (inactive)"}, {"smiles": "CN1C[C@@H](c2ccc(Cl)cc2)[C@]2(NC(=S)N(c3ccccc3)C2=O)[C@@]12C(=O)NC1C=CC(Br)=C[C@H]12", "note": "(stereo not given in full)", "growth": "87.2% (inactive)"}]}]}
